Structures are written as SMILES. About 83,000 compounds went through this panel and 20% of them were active in at least one assay; those are over-represented in the sample as a whole.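 Treatment: one concentration, 48 hours, 96-well format. Scoring: percent growth, with anything below 10 considered active.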 Values without a mark were called inactive. The source made the active and inactive calls.

The assay deals with NCI/ADR-RES ovarian. Kind of assay: NCI-60 one-dose screen, 48 h (100 = growth as untreated, 0 = no growth, -100 = all killed). The settings on record: 10 µM unless noted.
As to `CC1=CC[C@@H]2CC[C@]3(C)[C@H](CC[C@@H]4[C@@]5(C)CCCNC(C)(C)[C@@H]5CC[C@]43C)[C@H]2[C@@H]1C`, the growth was -45.1% (active).
Consider `Fc1ccc(C2CC(c3cccc(Nc4ccncc4)c3)=NN2c2ccccc2)cc1` (stereo not drawn), for which the growth was 73%.
For the molecule `Cc1ccc(C(=O)Nc2ccccc2C(=O)N/N=C(\c2ccccc2)c2ccccn2)cc1`, the growth is 13.3%.
As for `COc1cc(/C=C/C(=O)c2c(C)oc3nc[nH]c(=O)c23)ccc1O`, the growth was 101%.
With `CS(=O)(=O)Nc1cc(-c2ccc3ncnc(Nc4ccc5[nH]ncc5c4)c3c2)cnc1Cl`, the growth is 91.2%.
For `COc1ccc(-c2ncc(-c3ccccc3)[nH]2)cc1OC` the value was 121%.
Turning to `O=C1Nc2cc(-c3ccncc3)ccc2/C1=C/c1ccc[nH]1`, the growth is 94.6%.
Take `Nc1c(C(=O)Nc2ccc(Cl)cc2)cc(-c2nc3ccccc3s2)c(=O)n1NS(=O)(=O)c1ccc(Cl)cc1`: the growth is 105%.
The same measure for `CCOc1cc(CNc2ccc(N3CCOCC3)c(C(=O)O)c2)ccc1OC`: 102%; for `Cc1ccc(C2CC(c3cccc(Nc4ccncc4)c3)=NN2c2cc(Cl)cc(Cl)c2)cc1` (stereo not drawn): 52.1%.
With `COc1ccc(/C(C)=N/NC(=O)CSc2nc3ccccc3c(=O)n2Cc2ccc(S(N)(=O)=O)cc2)c(OC)c1`, the growth is 100%.
For the molecule `COc1ccc(C(=O)c2cc(C)c(OC)c(C)c2)c(OC)c1N(C(=O)C(Cl)Cl)C(=O)C(Cl)Cl`, the growth was -1.2% (active).
As for `Cc1ccccc1-c1cc(Cc2ccc(F)cc2)c(=O)[nH]n1`, the growth is 102%.
`CCCC1C(C(=O)OCC)=C(N)Oc2cc(O)ccc21` (stereo not drawn): the growth was 94.3%.
`COc1c(Cl)cc(Cl)c2ccc(C=C3C(=O)N(C)C(=O)N(C)C3=O)nc12`: the growth is 106%.
The same measure for `O=C1Nc2ccccc2/C1=N/c1nc(-c2ccc(Cl)cc2)cs1`: 88.9%.
As for `COC(=O)Nc1nc2ccc(C(=O)c3cccc(I)c3)cc2[nH]1`, the growth was -0.725% (active).
As for `O=C(Nc1ccc(Nc2ncccn2)cc1)NC1C=c2ccccc2=CC1` (stereo not drawn), the growth was 106%.
With `CNC(=O)c1c(NC(=O)c2ccc(C(C)C)cc2)sc2c(CN(C)C)c(O)ccc12`, the growth is 91.3%.
Consider `COc1ccc(Cc2nc3cc(OC)c(OC)cc3c(=O)[nH]2)cc1`, for which the growth was 74.8%.
Consider `O=C1c2cccnc2C(=O)c2nc3cc(N4CCN(C5CC5)CC4)ccc3nc21`, for which the growth was 20.1%.
In the case of `CCOC(=O)N1CCN(CCCCl)CC1`, the growth is 102%.
As to `O=C(OCc1nc2nc(Cl)nc(N3CCOCC3)c2[nH]1)n1ccnc1`, the growth is 6.27% (active).
In the case of `COc1ccc(C(=O)c2cc3c(N)c(C(=O)Nc4cccc(Cl)c4C)sc3nc2C)cc1`, the growth is 8.86% (active).
Regarding `O=C(OC(OC(=O)c1cc(Cl)cc(Cl)c1)c1cccc2ccccc12)c1ccccc1` (stereo not drawn), the growth is 99.7%.
The same measure for `CN(Cc1ccccc1)c1nc(Cl)c(C2CC(c3ccc(Cl)cc3)=Cc3[nH][nH]c(=O)c32)s1` (stereo not drawn): 89.6%; for `COc1ccc(NC(=O)c2sc3nc(C)c(C(=O)CCc4cccc(OC)c4)cc3c2N)cc1`: 61.3%.
As for `O=S(=O)(NCCCNc1nccc(-c2c(-c3cccc(O)c3)nc3occn23)n1)c1ccc(F)cc1`, the growth is 105%.
As for `CC(=O)N1c2ccccc2NC2=C(C(=O)N(Cc3ccccc3)C2(C)C)C1c1ccco1` (stereo not drawn), the growth was 82.9%.
In the case of `C#Cc1cccc(NC(=O)Nc2ccc(NC(=O)CCl)cc2)c1`, the growth is -8.33% [8.25 µM] (active).
As for `COc1cc(COC(=O)CCCCC[P+](c2ccccc2)(c2ccccc2)c2ccccc2)c(OC)c2c1OCO2`, the growth was 104%.
Turning to `Cc1c([N+](=O)[O-])cc(C(C)(C)C)cc1[N+](=O)[O-]`, the growth is 103%.
As to `Clc1nc(Cl)c2ncn(CC3(Cn4cnc5c(Cl)nc(Cl)nc54)COC3)c2n1`, the growth was -57.4% (active).
With `COc1cc2nc(-c3ccc(C(F)(F)F)cc3)cc(OCCCN3CCC(O)CC3)c2cc1OC`, the growth is 37.6%.
For the molecule `COc1cc(Nc2cc(O)c3c(=O)cc(-c4ccccc4)oc3c2)cc(OC)c1`, the growth is 22.2%.
The same measure for `C[C@]12C[C@H]1CC[C@]1(C)[C@@H]2CC[C@@]23C[C@H](CC[C@H]21)[C@@](O)(CO)C3`: 97.7%; for `Cc1nc2sc(C(=O)Nc3ccccc3)c(N)c2cc1C(=O)c1ccc(C(F)(F)F)cc1`: 99%; for `N#CSCC1CC(O)(c2ccccc2)C(c2ccccc2)C(c2ccc(F)cc2)O1` (stereo not drawn): 35.3%.
